Source: PubChem BioAssay AID2690 (NMMLSC, 2010)
Screen size: about 330,000 compounds; about 590 (0.18%) were called active. Shown is part of a subset that was picked to be rich in actives. Values without a mark were called inactive.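 Rule for the calls: active = superoxide response under a set limit, about three screen SD below normal (cut at about 65% in these data); inactive = the rest.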

Assay: reduction of superoxide in aged yeast, primary screen, HTS (AID 2690);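 note: yeast aged for seven days with compound at 30 °C before DHE staining; 100% = average MFI of all compound-treated wells on the plate with controls excluded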
Conditions: S. cerevisiae aged cells, superoxide DHE fluorescence; at 10 µM; active compounds read low

Structure (SMILES) | superoxide response (% of plate mean)
Cc1cc(OCc2cc(C(=O)NCc3cc(C(C)C)no3)no2)cc(C)c1Cl | 111%
CCOC(=O)NNC(=O)c1ccc(Cl)cc1 | 96.8%
CC[C@@H]1CCCCc2ccccc2[C@@H](C(=O)C[C@H](O)CC(C)=O)OC1=O | 98.3%
O=C(Nc1ccccc1N1CCCC1)c1ccc(F)c(S(=O)(=O)N2CCOCC2)c1 | 85.3%
CC(=O)NC1=NN(C(C)=O)C(C)(c2ccc(Cl)s2)S1 (stereo unspecified) | 102%
CC(=O)NC1=NN(C(C)=O)C(C)(c2ccc(C)cc2)S1 (stereo unspecified) | 108%
COc1ccc(C2=NN(c3nc4ccccc4s3)C(=O)C2)cc1 | 51% (active)
Cc1cc(=O)n(C)c(=O)n1CCCNc1ccccc1 | 84.6%
CC(=O)c1c(C)c[nH]c1C | 90.3%
Cc1ccc(S(=O)(=O)N(CC(=O)NCc2ccco2)c2ccccc2C)cc1 | 111%
Cc1ccc(-c2noc(CNC(=O)c3ccoc3C)n2)cc1 | 85%
CCc1ccccc1NC(=O)NCCN1CCCCC1 | 92.8%
COCCC(=O)N1CCC(Oc2ccc(C(=O)NCc3ccon3)cc2)CC1 | 92%
COC(=O)c1ccc(S(=O)(=O)c2ccc(C(=O)OC)s2)s1 | 101%
CCC(C(=O)OCC(=O)Nc1c(Cl)cc(Cl)cc1Cl)c1ccccc1 (stereo unspecified) | 101%
C=CCNC(=O)C12CC3CC(C1)CC(C(=O)NCC=C)(C3)C2 | 96%
CCN(CC)c1nc(-c2ccccc2)cc(C(F)(F)F)c1C#N | 87%
CCCCOC(=O)Nc1sc2nc(C)cc(C)c2c1-n1cccc1 | 113%
COc1cccc(NC(=O)NCCN2CCCCC2)c1 | 34.4% (active)
COC(=O)c1ccc(NC(=S)Nc2cccc(C)n2)cc1 | 105%
O=C(OC1CCCCC1=O)c1cccc(S(=O)(=O)NCc2ccccc2)c1 (stereo unspecified) | 91.2%

Structure (SMILES) | superoxide response (% of plate mean)
O=C(Nc1ccccc1C(=O)N1CCCCCC1)c1ccccc1Cl | 106%
C/C(CC(=O)NC(C)c1ccccc1)=N\NC(N)=S (stereo unspecified) | 105%
O=C(NC1CCN(Cc2ccccc2)CC1)c1ccc(Oc2cc(Cl)cc(Cl)c2)o1 | 87.6%
Cc1ccc(-c2nc(CS(=O)CC(=O)N3CCN(c4ncccn4)CC3)c(C)o2)cc1 (stereo unspecified) | 63.9% (active)
Cc1ccc2c(cnn2C(=O)CCC(=O)NC2CCCC2)c1 | 96.7%
O=C(Nc1ccc(Br)cn1)c1ccc([N+](=O)[O-])o1 | 118%
COc1ccccc1C(=O)Nc1ccnn1C1CCN(Cc2cnn(C)c2)CC1 | 92%
COc1ccc(NS(=O)(=O)c2ccc(O)c(C(=O)OCC(=O)NC3CCCCC3)c2)cc1 | 93.5%
COc1cc(NC(=O)C2=C(C)OCCS2)c(Cl)cc1C(=O)NCCN1CCN(C)CC1 | 99.2%
COC(=O)CNc1nc(Cl)nc(N2CCC(C)CC2)n1 | 51% (active)
CCc1noc(C)c1C(=O)Oc1ccc(N(C)S(=O)(=O)c2ccc(C)c(C)c2)cc1 | 103%
COc1ccc(NC(=O)c2cc([N+](=O)[O-])ccc2NC(=O)CNC2CCCCC2C)c(OC)c1 (stereo unspecified) | 111%
Cc1cc(NS(=O)(=O)c2ccc(NC(=O)c3cccc(OC(F)F)c3)cc2)nc(C)n1 | 103%
CN1CCN(c2cc3c(cc2F)c(=O)c(C(=O)O)cn3CCF)CC1 | 60.4% (active)
COc1cc(-c2c(-c3ccc4c(c3)OCO4)noc2C)ccc1F | 94.1%
O=C(NCc1ccc(F)cc1)C1CCC(CNc2c(N3CCOCC3)c(=O)c2=O)CC1 (stereo unspecified) | 96.9%
Cc1ccc(-c2cc(C(=O)NC3CCN(Cc4ccccc4)CC3)c3ccccc3n2)cc1 | 107%
NC(=O)Cc1ccc2c(c1)[nH]c1ccccc12 | 40.8% (active)
O=C(Nc1ccccc1N1CCCC1)c1ccc2ccccc2c1 | 59% (active)
C#CCO[C@@H]1C[C@H](n2cnc3c(=O)[nH]c(NC(=O)C(C)C)nc32)O[C@@H]1CO | 101%
CCOC(=O)c1c(C)nn(-c2ncccc2NC(=O)CCC(=O)O)c1C | 122%

Structure (SMILES) | superoxide response (% of plate mean)
C/C(CC(=O)NC(C)(C)C)=N\NC(=O)c1ccco1 | 92.3%
COc1ccc(CN(C)C(=O)Cc2c[nH]c3ccccc23)c(OC)c1OC | 99.6%
Cc1ccc(C(=O)O)cc1-c1ccc(/C=C2\SC(=O)N(CC(=O)Nc3ccc4c(c3)OCO4)C2=O)o1 | 114%
NS(=O)(=O)c1ccc(CCNC(=O)CN2C(=O)c3ccccc3S2(=O)=O)cc1 | 111%
CN(C)c1ccc(/C=N/NC(=O)C(O)c2ccc(Br)cc2)cc1 (stereo unspecified) | 110%
O=[N+]([O-])c1ccc2c(c1)Nc1nc3ccccc3nc1N2 | 61.2% (active)
COc1ccc(-c2nc(CS(=O)CC(=O)N3CCc4ccccc4C3)c(C)o2)cc1 (stereo unspecified) | 92.3%
COc1ccc(-c2c(-c3cc(OC)cc(OC)c3)n(C)c3ccc(-c4ccn[nH]4)cc23)cc1 | 87%
C/C(=N\NS(=O)(=O)c1cccc([N+](=O)[O-])c1)c1cc2ccccc2o1 | 107%
O=C(Nc1ccc(Cl)c(Cl)c1)c1ccccc1NC(=O)C1CC=CCC1C(=O)O (stereo unspecified) | 128%
O=[N+]([O-])c1cc(S(=O)(=O)Nc2cccc(Cl)c2)ccc1N=Nc1c(O)[nH]c2ccccc12 | 91.3%
OC(c1nc2ccccc2[nH]1)C(O)C(O)C(O)c1nc2ccccc2[nH]1 (stereo unspecified) | 59.9% (active)
COc1cc(C(=S)N2CCOCC2)cc(OC)c1OC(=O)c1cc([N+](=O)[O-])c(C)c([N+](=O)[O-])c1 | 113%
CC(=O)C[C@@H](O)CC(=O)[C@H]1OC(=O)CCCCCCc2ccccc21 | 62.5% (active)
O=C(Cn1nnc(-c2ccccc2)n1)N/N=C/c1ccc(-c2ccc(Cl)cc2)o1 | 92.1%
Cc1ccccc1NC(=O)NCC1CCN(Cc2cccc(Cl)c2)CC1 | 36.3% (active)
Cc1cc(C(F)F)n2nc(C(=O)Nc3ccc(S(=O)(=O)NC45CC6CC(CC(C6)C4)C5)cc3)nc2n1 | 62.8% (active)
Cc1ccc(OCC(=O)Nc2ccc(N3CCN(C(=O)c4ccco4)CC3)cc2)c(C)c1 | 100%
COc1ccc(-c2cc(C(=O)N(C)Cc3ccc(OC)c(OC)c3OC)c3ccccc3n2)cc1OC | 96.5%
